Source: PubChem BioAssay AID624115 (Johns Hopkins Ion Channel Center, 2012)
Among all 4,000 compounds or so, about 350 (8.8%) were called active.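 The calls were made as follows: active = calcium fluorescence ratio at least three times the spread of buffer wells, meaning a non-specific response in parental cells; inactive = the rest.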 The list is a sample of the results.

Assay: calcium response in parental HEK293 cells, primary screen, counter-screen for MrgX1 agonist project, cell-based, Fluo-4 calcium flux, duplicate, agonist mode (AID 624115)
Conditions: parental HEK293, Fluo-4 calcium fluorescence (FDSS), at 10 µM; active compounds read high

Row | Structure (SMILES) | fluorescence ratio F(max-min)/F0
1 | Cc1nc2ccccc2cc1OCc1ccc(F)cc1 | 45.3 (active)
2 | C(=N\n1cnnc1)/c1cccnc1 | inactive
3 | CCCCOC(=O)CNc1nnc(SCC(=O)OCC)[nH]c1=O | inactive
4 | CCCc1[nH]nc2c1C(c1ccc(Br)s1)C(C#N)=C(N)O2 (stereo not given) | inactive
5 | CCN(CC)CC(=O)Nc1nn(-c2ccccc2)nc1C(N)=O | inactive
6 | Cc1cc(C)cc(NC(=S)NCCc2c[nH]c3ccccc23)c1 | inactive
7 | Cc1ccc2nc(-c3ccc(NC(=O)CN(C)S(=O)(=O)c4ccccc4)cc3)sc2c1 | inactive
8 | Cc1ccc(Cc2cnc(N)s2)o1 | inactive
9 | Cc1cc(Br)ccc1NC(=O)c1cnc(N2CCN(c3ccccn3)CC2)c2ccccc12 | inactive
10 | O=C(NC1CCCCC1)C1c2ccccc2C(=O)N1Cc1ccco1 (stereo not given) | inactive
11 | Cc1cc2oc3ccc(NCCC4CCCN4C)cc3c(=O)c2cc1C (stereo not given) | 95.1 (active)
12 | CCOc1ccc(C(=O)NC2CCN(S(=O)(=O)CC)CC2)cc1 | inactive
13 | COc1cccc(CCNC(=O)COc2cccc3c2OC(C)(C)C3)c1 | inactive
14 | CCN(CC)c1ccc(C2C3CCCCC3(O)CCN2CC(=O)Nc2ccccc2)cc1 (stereo not given) | inactive
15 | CCCCCCCCCCOC(=O)Cn1c(COc2ccc(C)cc2)[n+](C)c2ccccc21 | inactive
16 | Cc1c(C)c2c(OCC(=O)N[C@@H](C(=O)O)c3ccccc3)cc3c(c2oc1=O)CCC(C)(C)O3 | inactive
17 | COc1ccc(C2SCCN2S(=O)(=O)c2ccccc2)cc1OC (stereo not given) | inactive
18 | O=C1C(=O)N(CC2COc3ccccc3O2)c2ccccc21 (stereo not given) | 64.3 (active)
19 | Cc1ccc(-n2[nH]c(C)c(/C=N/N3C(=O)c4cccc5cccc(c45)C3=O)c2=O)cc1 | 110 (active)
20 | Nc1cc(OC(=O)c2ccccc2Br)nn1S(=O)(=O)c1ccccc1 | inactive
21 | Cc1ccc2nc(-c3ccc(NC(=O)c4cccnc4)cc3)oc2c1 | inactive
22 | Cc1ccc(Nc2nc(-c3ccc(O)cc3O)cs2)nc1 | inactive

Row | Structure (SMILES) | fluorescence ratio F(max-min)/F0
23 | FC(F)Oc1ccc(NC(=S)NCc2ccco2)cc1Cl | inactive
24 | CCC1CCCCN1CCNC(=O)c1[nH]c(C)c(C(C)=O)c1C (stereo not given) | inactive
25 | CC(=O)OC(C)C[N+](C)(C)C (stereo not given) | 98.8 (active)
26 | O=C(Nc1ccccc1N1CCOCC1)c1csc2c1CCCC2 | inactive
27 | FC(F)(F)c1cc(-c2cccs2)nc(NCc2ccco2)n1 | inactive
28 | Cc1ccc(-c2nn(C(C)(C)C)c3ncnc(N)c23)cc1 | inactive
29 | COc1ccc2c(c1)OC(O)(C(F)(F)C(F)F)CC2=O (stereo not given) | 87.4 (active)
30 | CCOc1ccc(NC(=O)N2CC=C(n3c(=O)[nH]c4ccccc43)CC2)cc1 | inactive
31 | O=C(COC(=O)c1ccc(NS(=O)(=O)c2cccs2)cc1O)Nc1ccc(F)cc1 | inactive
32 | COCC(C)NC(=O)c1ccc(Cl)c(Cl)c1 (stereo not given) | inactive
33 | COc1ccc(S(=O)(=O)N2CCN(C(=O)NC3CCCCC3)CC2)cc1 | inactive
34 | Cc1cccc(-n2c(Cc3cc(=O)[nH]c(=O)[nH]3)nnc2SC(C)C)c1 | inactive
35 | Fc1ccc2[nH]c3c(N4CCSCC4)ncnc3c2c1 | 51.9 (active)
36 | Cc1nn(C(=O)c2ccoc2C)c(N)c1-c1ccccc1 | inactive
37 | COc1ccc(C(=O)NNC(=S)NC(=O)c2ccccc2)cc1 | 130 (active)
38 | Cc1ccc2nc(Nc3ccccc3)cc(C)c2c1 | inactive
39 | Cc1onc(-c2ccccc2)c1C(=O)NNC(=S)NC(=O)c1ccc(F)cc1 | 123 (active)
40 | CCOC(=O)C1=C(O)CSC1=Nc1cccc(Cl)c1 | inactive
41 | N#CC1=C(N)Oc2c(sc3ccccc23)C1c1ccco1 (stereo not given) | inactive
42 | NC(=O)c1c(Nc2nc3c(F)cccc3s2)sc2c1CCCC2 | inactive
43 | Cc1c(C(=O)N2CCCc3ccccc32)sc2nc(-c3ccccc3)cn12 | inactive
44 | Cc1ccc2c(c1)c1ncnc(N3CCc4ccccc4C3)c1n2C | inactive

Row | Structure (SMILES) | fluorescence ratio F(max-min)/F0
45 | COc1ccc(NC(=O)c2cc(-c3ccc(C)o3)nc3ccccc23)cc1 | inactive
46 | O=C(Oc1ccc(C(=S)N2CCOCC2)cc1)c1ccc(F)cc1 | inactive
47 | CCC(C)c1ccccc1N1CC(C(=O)N2CCN(S(=O)(=O)c3ccc(F)cc3)CC2)CC1=O (stereo not given) | inactive
48 | Cc1ccc2c(C)c(C(=O)N(C)CCC3CCCCO3)oc2c1C (stereo not given) | inactive
49 | COc1cc(C)c(C)cc1S(=O)(=O)N1CCCc2ccccc21 | inactive
50 | Cc1ccc(C(=O)COC(=O)CCN2C(=O)C3C4CC(C(Br)C4Br)C3C2=O)cc1 (stereo not given) | inactive
51 | CCOC(=O)c1c(C)[nH]c(=S)c(C#N)c1-c1ccccc1 | inactive
52 | CC1(C(=O)O)CCC(C(=O)Nc2ccc(Cl)c(Cl)c2)C1(C)C (stereo not given) | 47.3 (active)
53 | O=C(CSc1c2c(nc3ccc(Cl)cc13)CCCC2)NCc1ccco1 | inactive
54 | COc1ccc(Nc2nc(-c3cccnc3)nc3ccccc23)cn1 | inactive
55 | O=C(COc1ccc(Cl)cc1)NC(=S)Nc1ccccc1N1CCOCC1 | inactive
56 | O=C(c1ccc(O)cc1)c1ccc(C(=O)O)c(C(=O)O)c1 | inactive
57 | CC(C)CC(=O)N/C(N)=N/c1nc2ccccc2s1 | inactive
58 | c1ccc(-c2[nH]ncc2-c2nc3ccccc3[nH]2)cc1 | inactive
59 | CN(C)CCn1c(=S)[nH]c2ccc(Cl)cc2c1=O | inactive
60 | Cc1nonc1C1CCCN1Cc1nc(-c2ccc(F)cc2F)oc1C (stereo not given) | inactive
61 | C=CCSc1nc(Cc2ccc(Cl)cc2)nc2ccccc12 | inactive
62 | COc1ccc(C(=O)Nc2c(N)nc(SCC(=O)N3CCC(C)CC3)[nH]c2=O)cc1OC | inactive
63 | COc1ccc(C(=O)CSc2n[nH]c(N)n2)cc1 | inactive
64 | COC(=O)c1ccc(COC(=O)C2CCN(S(=O)(=O)c3c(Cl)cccc3Cl)CC2)o1 | inactive
65 | Cc1cc(C)n(CCNC(=O)CC2C(=O)NCCN2Cc2ccc(C)o2)n1 (stereo not given) | inactive
66 | COc1cccc(-c2cnc(OC(C)(C)C)nc2OC(C)(C)C)c1 | inactive

Row | Structure (SMILES) | fluorescence ratio F(max-min)/F0
67 | CCOC(=O)c1c(NC(=O)CNC2CCCc3ccccc32)sc(C(N)=O)c1C (stereo not given) | inactive
68 | COC(=O)Cn1c(O)c(N=NC(=O)OC)c2ccccc21 | inactive
69 | COC(=O)Cc1cc(=O)n(-c2nc3ccccc3s2)[nH]1 | inactive
70 | CC(Oc1ccc2ccccc2c1)C(=O)NNC(=S)NC(=O)c1ccco1 (stereo not given) | inactive
71 | Cc1ccc2cc(/C=N/Nc3ccc(C(=O)O)cc3)c(Cl)nc2c1 | inactive
72 | Nc1ccc(Oc2ccc(Cl)cc2)cc1 | inactive
73 | Clc1ccc(C=NC23CN4CN(CN(C4)C2)C3)cc1 | inactive
74 | S=C(NCc1ccc(Cl)cc1)NC12CC3CC(CC(C3)C1)C2 | inactive
75 | Cc1cc(Nc2cc(N3CCN(C)CC3)nc(Sc3ccc(NC(=O)C4CC4)cc3)n2)n[nH]1 | inactive
76 | Cc1cc(=O)oc2cc(NC(=O)C3CC(=O)N(Cc4ccccc4)C3)ccc12 (stereo not given) | inactive
77 | CCc1nnc(NC(=O)CSc2nc3c(c(=O)n2-c2ccccc2OC)SCC3)s1 | inactive
78 | COc1ccc(C(=O)NC(=S)NNC(=O)CCc2ccccc2)cc1 | 101 (active)
79 | O=C(CCN1CCc2ccccc2C(O)(c2ccccc2)C1)c1ccc2c(c1)OCCO2 (stereo not given) | inactive
80 | O=C(CN1CCN(c2ccccn2)CC1)NC1CCCCC1 | inactive
81 | COCCNC(=O)C1CCN(S(=O)(=O)c2ccc3c(c2)OCCO3)CC1 | inactive
82 | CCOC(=O)Nc1ccc2c(c1)N(C(=O)CCN1CCN(CCO)CC1)c1ccccc1CC2 | inactive
83 | O=C(Nc1cccc(Cl)c1)c1cncn1-c1ccc(F)cc1 | inactive
84 | CCN(CC)c1ccc2oc(=O)c(C)nc2c1 | inactive
85 | CCc1ccc(N(CC(=O)Nc2sc3c(c2C(=O)OC)CCCC3)S(C)(=O)=O)cc1 | inactive
86 | CC(C)NC(=S)Nc1cccc2cnccc12 | inactive
87 | COc1ccc(C(=O)NC(=S)NC2CCCCC2)cc1 | inactive
88 | O=C(Nc1ccc(Br)cc1F)C1CC(=O)N(C2CCCCC2)C1 (stereo not given) | inactive

Row | Structure (SMILES) | fluorescence ratio F(max-min)/F0
89 | Brc1ccccc1C1Nc2cccc3cccc(c23)N1 | inactive
90 | COc1ccccc1N(CC(=O)N1CCCCC1)S(=O)(=O)c1ccccc1 | 78.4 (active)
91 | Cc1ccc(CS(=O)(=O)c2ncc(Cl)c(C(=O)Nc3nnc(C)s3)n2)cc1 | inactive
92 | O=C(Cc1ccccn1)c1ccc(O)cc1O | inactive
93 | CC(C)CNc1ncnc2c1cnn2Cc1ccc(Cl)cc1 | inactive
94 | OCCn1c(-c2ccccc2)csc1=Nc1ccccc1 | inactive
95 | O=C(CSc1nncn1-c1cccnc1)N1CCOCC1 | inactive
96 | O=C(Nc1ccccc1N1CCCCC1)c1ccc2nccnc2c1 | inactive
97 | CCNC(=O)c1c(O)c2cccc3c2n(c1=O)CC3 | inactive
98 | COc1cc2c(cc1O)C(SC)=NC(C)(C)C2 | inactive
99 | Cc1ccc(OC(=O)c2cc3ccccc3o2)cc1 | inactive
100 | CN1/C(=C\C=C2\N=C(c3ccc(F)cc3)OC2=O)C(C)(C)c2ccccc21 | inactive
101 | COCCCNC(=O)C1CCN(c2ccc(N3CCOCC3)nn2)CC1 | inactive
102 | CN1C(CC(=O)Nc2ccc(Br)cc2)c2ccccc2CC1(C)C (stereo not given) | inactive
103 | Cc1ccnc(-n2sc3ccccc3c2=O)n1 | inactive
104 | COCc1nnc(NC(=O)c2ccc3c(c2)OCO3)s1 | inactive
105 | O=C(COC(=O)C1CCN(S(=O)(=O)c2ccc3c(c2)OCCO3)CC1)Nc1ccccc1OC(F)F | inactive
106 | Clc1ccc(-c2nc3ccccn3c2CN2CCSCC2)cc1 | inactive
107 | CCc1ccc2nc3sc(C(=O)Nc4nnc(CC)s4)c(N)c3cc2c1 | 47 (active)
108 | CC1(C)CC2CC(C)(CN2c2ncnc3ccc(Br)cc23)C1 (stereo not given) | inactive
109 | Cc1ccc(N/C(N)=N/c2nc(C(F)(F)F)cc(C(F)(F)F)n2)cc1 | inactive
110 | C=CCNC(=O)c1csc(-c2ccccc2)n1 | inactive
